Compound activity as filed in PubChem.
Only some compounds are listed: those with a hit (about 7.1% of all), similar ones and a draw of the others.
IL-1B inflam inh = inhibitors of inflammasome signaling (IL-1 beta secretion); THP-1 LPS/ATP IL-1B secretion, AlphaLISA, 16 h; hits give low values; activity change, % at 57.5 µM; 4.7% of 360,000 active; AID 743279; in the data active means activity change below about -50%; inconclusive means mostly about -30% to -49%
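Secreted IL-1B measured by AlphaLISA bead assay after 16 h compound exposure of THP-1 cells; compounds (final up to 57.5 uM) added 1 h before LPS (250 ng/mL) and ATP (1.25 mM) stimulation; lower signal means less secretion.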
S2 tox = reduces viability in counter-screen for ATXN expression inhibitors. Potency, µM (highest dose often 56.7 µM), most hits filed as cytotoxic. 0.49% of 400,000 active. S2 cells (HEK-293 line with an ATXN2-luciferase reporter) viability, CellTiter-Fluor protease fluorescence, 24 h; further: nearly all actives have a fitted effect of over 40% in size
MCF10A rereplic = inducers of DNA re-replication in MCF 10A breast cells. MCF 10A DNA re-replication, Hoechst nuclear intensity, 48 h. Potency, µM (titrated, usually from 46.1 µM), most hits filed as activators. 2.9% of 350,000 active; further: nearly all actives have a fitted effect of over 50% in size
ATXN2 expr inh = inhibitors of ATXN2 expression; HEK-293 ATXN2-luciferase reporter, luminescence, 24 h; Potency, µM (titrated, usually from 57 µM), usual class: inhibitors; 0.72% of 360,000 active; AID 1745845; further: nearly all actives have a fitted effect of over 55% in size
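qHTS (up to 57 uM final) was run with 24 h compound exposure of reporter cells at 37 °C. Each well was multiplexed: SteadyGlo luminescence measured ATXN2-luciferase expression after a fluorogenic Gly-Phe-AFC viability readout (25 uM final).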
PINK1 expr mod = PINK1 expression modulation. Potency, µM (series often up to 76.6 µM), most hits filed as activators. PINK1 immunofluorescence, high-content cytometry, 24 h. 0.2% of 410,000 active. AID 624263; active means well fitted activation curve with a large enough effect; inconclusive means small, poorly fitted or top-dose-only effect; cell line not stated here; further: nearly all actives have a fitted effect of over 65% in size
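PINK1 protein level read as immunofluorescence by microplate cytometer in a fixed, stained stable cell line after 24 h exposure to five compound concentrations, with CCCP as control.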
SW480 rerep = inducers of DNA re-replication in SW480 colon cancer cells; SW480 DNA re-replication, Hoechst DNA content imaging, 48 h; Potency, µM (titrated, usually from 46.1 µM), usual class: activators; AID 624297; 1.8% of 340,000 active; further: nearly all actives have a fitted effect of over 55% in size
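250 cells/well; 23 nL cpd via pin tool; 48 hr, 37 C, 5% CO2; Hoechst 40 min; imager read of total nuclear intensity, ex 405/em 500-530 nm.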
Numbers stand for hits; – = inactive; ? = inconclusive; · = no result given; ! = not confirmed by another sample; [ ] = remark or other dose. Unless noted, the call rests on the fitted dose curve; in most records, active means well fitted curve in the direction sought with a large enough effect; inconclusive means small, poorly fitted or top-dose-only effect, or another doubt; inactive means no such curve, though single readings can be large; an effect the other way counts as inactive or inconclusive.

SMILES | IL-1B inflam inh | S2 tox | MCF10A rereplic | ATXN2 expr inh | PINK1 expr mod | SW480 rerep
Fc1ccc(Cn2nnnc2CN2CCC(n3nnc4cc(C(F)(F)F)ccc43)CC2)cc1 | ? | ? | 26µM | · | – | –
CCCCNC(=O)c1c(N)n(CCCOC)c2nc3ccccc3nc12 | ? | · | 10.3µM | – | – | 2.06µM
C/C(=N\Nc1ccccc1)c1c(O)[nH]c(=O)[nH]c1=O | – | – | ? | – | – | 20.6µM
O=C1NCN(c2ccccc2)C12CCN(C(c1cccc3ccccc13)c1nnnn1C1CCCC1)CC2 (stereo not given) | -62.0 | ? | · | – | – | ·
C#C[C@@]1(O)CC[C@@H]2[C@@H]3CCC4=CC(=O)CC[C@@]4(C)[C@H]3CC[C@]21C | · | – | · | · | · | ·
O=C(CN1CCN(C(=O)CNC(=O)c2ccc(-c3ccccc3)cc2)CC1)Nc1ccccc1Cl | ? | ? | · | · | – | ·
CCC1OC(=O)CC(O)C(C)[C@@H](O[C@@H]2OC(C)[C@H](O[C@@H]3C[C@@](C)(O)C(O)C(C)O3)C(N(C)C)C2O)[C@H](CC=O)CC(C)C(=O)/C=C/C(C)=C/[C@@H]1COC1OC(C)C(O)C(OC)[C@@H]1OC (stereo not given in full) | · | · | – | · | · | –
CNc1cc(Cl)c2nonc2c1[N+](=O)[O-] | -105.5 | 22.4µM | ? | 28.2µM | – | –
Cn1cc(C2=C(c3cn(C4CCN(Cc5ccccn5)CC4)c4ccccc34)C(=O)NC2=O)c2ccccc21 | · | – | · | ? | · | ·
O=[N+]([O-])c1c(Cl)c(Cl)cc(Cl)c1Cl | · | – | · | – | · | ·
CC1(C)CC/C(=C/c2ccc(Cl)cc2)C1(O)Cn1cncn1 (stereo not given) | · | – | · | – | · | ·
Cc1ccc(NC(=O)c2snnc2C)cc1Cl | – | – | – | – | – | –
c1ccc(N2CCC3(CCNCC3)CC2)nc1 | · | · | · | · | – | ·
COc1cc2cc(c1Cl)N(C)C(=O)C[C@H](OC(=O)C(C)C)[C@]1(C)O[C@H]1[C@H](C)[C@@H]1C[C@@](O)(NC(=O)O1)[C@H](OC)C=CC=C(C)C2 | · | · | · | – | · | ·
CSC1=NC(C)(C)CC2(C)Nc3ccccc3N12 (stereo not given) | ? | ? | – | – | – | –
CC(C)(O)/C=C/C(=O)C(C)(O)C1C(O)CC2(C)C3CC=C4C(C=C(O)C(=O)C4(C)C)C3(C)C(=O)CC12C (stereo not given) | -103 | 2.4µM | 2.9µM | ? | – | ?
C[C@@]12CC3CC(N)(C1)C[C@@](C)(C3)C2 | · | – | · | · | · | ·
COc1ccc(C(=O)OCC(=O)Nc2ccc([N+](=O)[O-])cc2OC)c(O)c1 | – | ? | – | ? | – | –
Oc1ccc2c3c1O[C@H]1c4[nH]c5c(c4C[C@@]4(O)[C@@H](C2)N(CC2CC2)CC[C@]314)C[C@@]1(O)[C@H]2Cc3ccc(O)c4c3[C@@]1(CCN2CC1CC1)[C@H]5O4 | · | · | · | – | · | ·
Cc1cc(C)c(C(=O)CN2CCOCC2)c(C)c1 | – | – | 8.2µM | – | – | 9.2µM
COc1ccc(-n2nnnc2C(c2cccs2)N2CCC3(CC2)C(=O)NCN3c2ccccc2)cc1 (stereo not given) | -56.6 | ? | · | ? | – | ·
CCCCCn1c(=O)c(C(=O)Nc2ccccc2S(N)(=O)=O)c(O)c2ccccc21 | ? | – | 4.11µM | ? | ? | 3.66µM
CC(CNC(=O)c1ccc(CSc2nc3ccncc3n2Cc2ccc(F)cc2)cc1)c1ccccc1 (stereo not given) | · | ? | · | – | – | ·
Cc1ccccc1N1C(=O)NC(=O)/C(=C\c2cnn(-c3ccccc3)c2)C1=O | -96.2 | ? | ? | – | – | –
CCCCN1CCS(=O)(=O)N(Cc2ccccc2Br)CC(C(=O)OC)C1 (stereo not given) | – | – | ? | – | – | ?
SMILES | IL-1B inflam inh | S2 tox | MCF10A rereplic | ATXN2 expr inh | PINK1 expr mod | SW480 rerep
COC(=O)CSc1cc([N+](=O)[O-])cc2c1c(C1OCCO1)nn2-c1ccccc1 | – | – | ? | – | – | –
CCOC(=O)[C@]12Cc3ccc(C)cc3[C@H]1N(C1CCCCC1)C(=O)c1ccccc12 | -117.8 | 12.6µM | · | 11.2µM | – | ·
CC(C)CNC(=O)c1c(N)n(Cc2ccc3c(c2)OCO3)c2nc3ccccc3nc12 | ? | – | ? | ? | – | 2.59µM
CN(C)C(=O)O/N=C(\N)COc1ccc(C(C)(C)C)cc1 | – | ? | ? | · | – | 12µM
CCC(=O)N1N=C(c2c(O)n(C)c(=O)n(C)c2=O)CC1c1ccccc1 (stereo not given) | – | ? | – | · | – | ?
COc1ccc(/C=N\N=C(N)N)cc1 | – | ? | ? | – | – | ?
COC(=O)C1=C(c2ccccc2OCc2ccccc2)C[C@@H]2CC[C@H]1N2C(=O)NCc1ccc(F)cc1 | ? | ? | – | ? | – | ?
C[C@@H]1[C@H]2Cc3ccc(O)cc3[C@]1(C)CCN2C | · | – | · | · | · | ·
CC(C)CCNC(=O)c1c(N)n(Cc2ccc3c(c2)OCO3)c2nc3ccccc3nc12 | ? | – | ? | ? | – | 2.59µM
CCOC(=O)[C@]12Cc3cc(Cl)ccc3[C@H]1N(C1CCCCC1)C(=O)c1cc(OC)ccc12 | -110.4 | 2µM | · | 2.24µM | – | ·
COCCNC(=O)c1c(N)n(CCC(C)C)c2nc3ccccc3nc12 | -115.9 | · | 3.26µM | – | – | ?
C=C1[C@@H]2C[C@@]3([C@H]1O)[C@H]1C[C@@H]4[C@@]5(C)CC[C@H](O)[C@]4([C@H]1N(CC)C5)[C@H]3C[C@H]2O | · | – | · | · | · | ·
CCCCn1c(O)c(/C(CC)=N/N2CCCCC2c2cccnc2)c(=O)[nH]c1=S (stereo not given) | -63.7 | ? | ? | – | – | –
COc1cccc(CN2CCc3nc(N4CCN(c5ncccn5)CC4)ncc3C2)c1 | · | ? | · | ? | – | ·
CCCC[C@@H](C)C[C@@H](C)C(=O)N(C)[C@@H](CC(C)C)C(=O)N[C@H](C(=O)N(C)[C@H](C(=O)N1C[C@@H](O)C[C@H]1C(=O)N1C(=O)C=C[C@@H]1C)C(C)C)C(C)OC(C)=O (stereo not given in full) | -113 | · | ? | ? | – | –
O=C(Nc1ccc(F)cc1)OC1CN2CCC1CC2 (stereo not given) | – | – | 8.2µM | – | – | –
CNc1ccc2oc(C[C@H]3O[C@@]4(CC[C@H]3C)O[C@H]([C@H](C)C(=O)c3ccc[nH]3)[C@H](C)C[C@H]4C)nc2c1C(=O)O | – | 7.1µM | 4.6µM | 8.9µM | – | ?
CCOC(=O)C1(CCc2ccccc2)CCN(Cc2cccc3c2OCO3)CC1 | -85 | – | – | – | ? | ?
COc1cc([C@@H]2c3cc4c(cc3[C@H](OC(C)=O)[C@H]3COC(=O)[C@@H]23)OCO4)cc(OC)c1OC | · | · | · | · | – | ·
CNc1ccc(C(=O)CC(O)CCC(C)C2OC(=O)CC(O)CC(=O)CC(O)CC(O)CC(O)CC(O)CC3(O)CC(O)C(C(=O)OC)C(CC(O[C@@H]4OC(C)C(O)C(N)C4O)/C=C/C=C/C=C/C=C/C=C/C=C/C=C/C2C)O3)cc1 (stereo not given in full) | · | · | – | · | · | –
OCc1cccc[n+]1CCc1ccccc1 | – | – | – | – | – | –
COc1ccc(OC(=O)N2C/C(=C/c3ccccc3)C(=O)/C(=C\c3ccccc3)C2)cc1 | -87 | 32µM | 7.3µM | ? | – | 3.7µM
O=C1C=CC[C@@H]2[C@H]3CCCN4CCC[C@@H](CN12)[C@@H]34 | · | · | · | 1.5µM | · | ·
O=C1NC(=O)C(=Cc2ccc(OCCOc3ccc([N+](=O)[O-])cc3)cc2)C(=O)N1 | -59.1 | – | – | – | – | –
NC(N)=N/N=C/c1ccc(N2CCOCC2)cc1 | – | · | ? | · | – | 6.51µM
C=C(C=O)C[C@@H]1C[C@H](O)C2OC3C[C@]4(C)OC5/C=C\CC6OC7C(CC=CCC6OC5CCCC4OC3CC2O1)OC1CC2OC3CC(=O)OC3C[C@@H](C)C[C@@]2(C)OC1C[C@@H]7C (stereo not given in full) | -102 | 1.8µM | 0.73µM | 1.6µM | – | –[9.22 µM]
